Measured values reported in PubChem BioAssay AID372 (MTDP, 2006).
In all, about 100,000 compounds went through this assay and about 770 (0.77%) were called active. Only a selection was taken, and actives are over-represented in it overall. Values without a mark were called inactive. No stated cut-off is given here; in the data, active means inhibition above about 50%; inactive means the rest.

The compounds below were run against Gag-Pol polyprotein (Human immunodeficiency virus type 1 group M subtype B (isolate HXB2)) (UniProt P04585) (assay: RNase H inhibition, HIV 1 Gag Pol polyprotein, FRET biochemical assay, screening (AID 372)). Settings: HIV-1 RT RNase H, FRET RNA/DNA substrate fluorescence; at 10 µM; stronger effect = higher value.
Work on `O=C(/C(=C\c1ccc([N+](=O)[O-])cc1)n1cncn1)c1ccc(Cl)cc1Cl` yielded an inhibition of 16%. `Cc1ccc(-n2nc3cc(C)c(NC(=O)c4ccccc4Br)cc3n2)cc1` gave an inhibition of 4%. `NC(=O)CSc1nc(-c2ccccc2)c(-c2ccccc2)o1` gave an inhibition of 37%. With `O=C(Nc1ccccc1C#Cc1ccccc1)c1ccc(-c2ccccc2)cc1` the inhibition was 0%. `COc1ccc(-c2ccccc2)cc1NCc1ccc(C)s1` was tested, and the inhibition was 17%. For `Cc1cc(Cl)ccc1OC(C)C(=O)N1CCN(c2cccc(Cl)c2)CC1` (stereo unspecified), the inhibition was 10%. `COc1cc(/C=C2\SC(=Nc3ccc(C)c(Cl)c3)NC2=O)ccc1O` gave an inhibition of 47%. With `CC(C)COc1ccc(/C=C2\SC(=S)NC2=O)c2ccccc12` the inhibition was 51% (active). `O=C(N/N=C/c1ccc(F)cc1)c1cc(-c2ccc3ccccc3c2)n[nH]1` was tested, and the inhibition was 17%. `COc1cc(/C=C2\SC(=S)N(Nc3ccccc3)C2=O)ccc1O` gave an inhibition of 37%. With `O=C(COc1ccc(Br)cc1Cl)Nc1ccccc1F` the inhibition was 51% (active). With `CCCc1cc2c(-c3ccccc3)cc(=O)oc2cc1OCC` the inhibition was 22%. For `Cc1ccc(/C(O)=C/c2nc3ccccc3oc2=O)o1`, the inhibition was 54% (active). `COc1ccc(C(NC(=O)C(C)C)c2ccc3cccnc3c2O)cc1OC` (stereo unspecified) gave an inhibition of 5%. `COc1ccc(CNC(=O)CSc2nc3ccccc3[nH]2)cc1` gave an inhibition of 3%. Compound `COc1ccc(C(=O)c2ccc(Cl)cc2Cl)cc1` has an inhibition of 15%. `Cc1nn(CC(=O)Nc2sc3c(c2C#N)CCCC3)c(C)c1[N+](=O)[O-]` showed an inhibition of 8%. `COc1ccc(OCCOc2c(Cl)cc(/C=C3\SC(=S)NC3=O)cc2OC)cc1` gave an inhibition of 47%. Work on `COc1cc(/C=C2\SC(=S)N(CCCCCCCCCCC(=O)O)C2=O)ccc1O` yielded an inhibition of 23%. Work on `COc1ccc(OCC(=O)Nc2cc(-c3nc4ccccc4s3)ccc2C)cc1` yielded an inhibition of 2%. In the case of `O=C(/C=C/c1ccc(-c2ccccc2[N+](=O)[O-])o1)Nc1ccc(-c2nc3ccccc3o2)cc1`, the inhibition is reported as 45%. With `Cc1ccc(C(=O)NC(=S)Nc2ccc(-c3nc4cc(C)c(C)cc4o3)cc2)cc1` the inhibition was 10%. With `O=C(Nc1ccc2nn(-c3ccccc3)nc2c1)c1ccc(Cl)c([N+](=O)[O-])c1` the inhibition was 21%. Work on `Cc1ccc(/C=C2\SC(=S)N(CCC(=O)Nc3ccc(S(=O)(=O)Nc4nccs4)cc3)C2=O)cc1` yielded an inhibition of 23%. For `COc1ccc(C(=O)NC(=S)Nc2ccc(-c3nc4cc(Cl)ccc4o3)cc2)cc1[N+](=O)[O-]`, the inhibition was 53% (active). `COc1ccc2c(c1)c(=O)oc1cc(OCC(=O)c3ccc(F)cc3)ccc12` showed an inhibition of 34%. `CCOC(=O)c1c2c(n(C)c1C)C=C(Br)C(=O)C2=O` gave an inhibition of 4%. Compound `O=C(COc1ccc(Br)cc1Cl)NCc1cccnc1` has an inhibition of 0%. `CCCC1=C(C(=O)OCC)C(c2cccs2)C(C#N)=C(N)O1` (stereo unspecified) was tested, and the inhibition was 56% (active). `CC(NC(=O)CSCc1ccc(Cl)cc1)c1ccccc1` (stereo unspecified) gave an inhibition of 6%. In the case of `CC(C)(C)c1ccc(S(=O)(=O)N=C2C=CC(=O)C=C2)cc1`, the inhibition is reported as 20%. Work on `c1ccc(-c2onc3ccc(Oc4ccc5noc(-c6ccccc6)c5c4)cc23)cc1` yielded an inhibition of 19%. For `O=C1NC(=Nc2cccc(Cl)c2Cl)S/C1=C\c1ccc(O)c(O)c1`, the inhibition was 89% (active). Compound `C=CCN1C(=O)/C(=C\c2ccc(OCc3ccccc3C)c(OC)c2)SC1=S` has an inhibition of 16%. `CCOC(=O)c1sc(NC(=O)/C=C/c2cccc([N+](=O)[O-])c2)nc1C` gave an inhibition of 6%. Compound `CCOC(=O)c1c(NC(=O)c2cc(-c3ccc(C)c(C)c3)nc3ccccc23)sc(C(N)=O)c1C` has an inhibition of 5%. Compound `Cc1sc(NC(=O)c2ccc(Br)o2)c(C#N)c1C` has an inhibition of 4%. For `CCOc1ccc(-n2sc3c(c2=S)-c2ccc(OC)cc2NC3(C)C)cc1`, the inhibition was 2%. `CC1=C(C(=O)OCC(C)C)C(c2cccc(O)c2)C2=C(CC(c3ccc(Cl)cc3)CC2=O)N1` (stereo unspecified) showed an inhibition of 21%. Work on `CCOc1ccc(-n2nc3ccc(NC(=O)c4ccc(C)c([N+](=O)[O-])c4)cc3n2)cc1` yielded an inhibition of 17%. `COc1ccccc1C(=S)N1CCOCC1` was tested, and the inhibition was 70% (active). Compound `COc1ccc(/C=N/Nc2ccc([N+](=O)[O-])cc2)cc1Br` has an inhibition of 7%. Work on `CCOc1ccc(C(=O)NC(=S)Nc2ccc3nn(-c4ccccc4)nc3c2)cc1[N+](=O)[O-]` yielded an inhibition of 18%. `Cc1c(Cl)cccc1-c1ccc(C(=O)Nc2cccc(-c3nc4ccccc4o3)c2)o1` was tested, and the inhibition was 10%. For `COc1ccc(OC)c(N(CC(=O)Nc2ccccc2F)S(C)(=O)=O)c1`, the inhibition was 8%. In the case of `Cc1cc(C)c(C=Nc2cc([N+](=O)[O-])ccc2C)c(C)c1`, the inhibition is reported as 11%. For `CC(C)(C)c1cc(C(c2ccccc2O)N2CCOCC2)cc(C(C)(C)C)c1O` (stereo unspecified), the inhibition was 22%. With `O=C(NCCO)C(=O)Nc1ccc(Oc2ccccc2)cc1` the inhibition was 6%. For `CCOc1cc(C2C(C(=O)OCc3ccc(OC)cc3)=C(C)NC3=C2C(=O)CCC3)cc(Cl)c1O` (stereo unspecified), the inhibition was 2%. Compound `O=C1NC(=S)S/C1=C\c1ccc(-c2ccc(Cl)c(C(=O)O)c2)o1` has an inhibition of 18%. `COc1ccc(C(=O)Nc2ccc3nn(-c4ccc(F)cc4)nc3c2)cc1` was tested, and the inhibition was 0%. With `Nc1ccc(-c2ccc(N3C(=O)c4cccc5c(C(=O)c6ccccc6)ccc(c45)C3=O)cc2)cc1` the inhibition was 51% (active). `CCOC(=O)Cc1csc(NC(=O)COc2c(C)cccc2C)n1` was tested, and the inhibition was 5%. Compound `Cc1cc(C)cc(NC(=O)C(C)N2C(=O)c3ccccc3C2=O)c1` (stereo unspecified) has an inhibition of 0%. With `Cc1ccccc1OCCNc1cc(N2CCOCC2)ccc1[N+](=O)[O-]` the inhibition was 10%. With `Clc1cccc(OCCCCN2CCOCC2)c1Cl` the inhibition was 55% (active). Compound `COc1cccc(/C=C2/SC(=S)N(CCC(=O)Nc3nnc(C)s3)C2=O)c1` has an inhibition of 7%. `Cc1ccc(C)c(NC(=S)NC(=O)c2ccc(C)c([N+](=O)[O-])c2)c1` was tested, and the inhibition was 33%. In the case of `N#C/C(=C\c1ccc(Sc2ccccc2)o1)c1ccccc1`, the inhibition is reported as 52% (active). `COc1cc(/C=N\Nc2nnc3c(n2)[nH]c2c(C)cccc23)ccc1O` showed an inhibition of 11%. Work on `O=C(Nc1ccc2oc(-c3cccc(F)c3)nc2c1)c1cccc(F)c1` yielded an inhibition of 14%. With `CC1=NN(c2ccccc2)C(=O)C1C(c1ccccc1)C(C#N)C#N` (stereo unspecified) the inhibition was 54% (active). Compound `CCOC(=O)c1c(-c2ccc(C(C)C)cc2)csc1N` has an inhibition of 27%. In the case of `Cc1ccc(SCCNC(=O)CN(c2ccccc2F)S(=O)(=O)c2ccccc2)cc1`, the inhibition is reported as 10%. Work on `O=C(Cn1cc(/C=C2/C(=O)NC(=S)N(c3ccccc3F)C2=O)c2ccccc21)Nc1ccccc1` yielded an inhibition of 47%. Compound `O=C(O)C1CCC(c2ccccc2)CC1` (stereo unspecified) has an inhibition of 4%.
